Test system: Vero E6 infected with SARS-CoV-2
Assay: inhibition of SARS-CoV-2 cytopathic effect; higher = more antiviral protection, active = above 15
Conditions: 48 h

Measured: inhibition of SARS-CoV-2 cytopathic effect

O=C(NCCN1CCC2(CC1)C(=O)NCN2c1cccc(F)c1)c1ccc(F)c(F)c1
active: 10000 nM 22%
inactive: 1 nM 3.32% | 8.33 nM 2.54% | 100 nM 0.98% | 833.33 nM 1.22%

CC1(C)CC(O)CC(C)(C)N1[O] [tempol]
inactive: 1 nM 9.35% | 8.33 nM 1.45% | 100 nM -0.66% | 833.33 nM 1.43% | 10000 nM 1.53%

NC12CC3CC(CC(C3)C1)C2 [amantadine]
inactive: 1 nM 0.16% | 8.33 nM 1.94% | 100 nM 0.25% | 833.33 nM 0.33% | 10000 nM 3.28%

CC(=O)CC/C=C(\C)CC/C=C(\C)CC/C=C(\C)CCC=C(C)C [teprenone]
inactive: 1 nM -0.07% | 8.33 nM 1.34% | 100 nM -1.34% | 833.33 nM 1.98% | 10000 nM 0.16%

CC(N)Cc1c[nH]c2ccc(OCc3cccs3)cc12 (stereo not given)
inactive: 1 nM 0.71% | 8.33 nM -0.24% | 100 nM 0.67% | 833.33 nM -1.65% | 10000 nM -3.56%

COc1ccc(C(=O)c2c(C)n(CCN3CCOCC3)c3cc(I)ccc23)cc1
inactive: 1 nM -3.57% | 8.33 nM -3.84% | 100 nM -3.42% | 833.33 nM -0.63% | 10000 nM 2.05%

CCOC(=O)[C@]12CC1/C(=N\O)c1ccccc1O2 (stereo not given in full)
inactive: 1 nM 1.49% | 8.33 nM -0.95% | 100 nM -1.19% | 833.33 nM -3.34% | 10000 nM -1.39%

C[n+]1cc2c3c(ccc2c2ccc4cc5c(cc4c21)OCO5)OCO3 [sanguinarium-chloride]
inactive: 1 nM 0.27% | 8.33 nM 0.22% | 100 nM -1.52% | 833.33 nM 2.52% | 10000 nM -25.4%

— the supplement of paper PMC13380429
